The values below come from PubChem BioAssay AID463173 (ICCB-Longwood Screening Facility, Harvard Medical School, 2010).

Out of some 52,000 compounds screened, about 4,300 (8.3%) were called active. The list comes from a sample in which actives are over-represented; it also holds similar structures and randomly drawn compounds. Values without a mark were called inactive. Cut-off read from the data, not from the text of the source: active = survival mostly below about 52% (no sharp cut-off); inactive = mostly above about 56%.

In the test the test system is DeltatarO mutant. Description: S. aureus survival, RN4220 and DeltatarO strains – OD600, teichoic acid synthesis inhibitors, primary screen (AID 463173). The settings on record: S. aureus RN4220 wild type/DeltatarO growth, OD600, 18 h, hits give low values, screened at 18.75 µg/mL (by protocol).
With `CCN(CC)c1nn2c(=O)c(C(=O)NCc3ccc(OC)cc3OC)cnc2s1`, the survival is 75%.
Regarding `COCCCNC(=O)Cn1nc(N2CCN(c3ccccc3)CC2)ccc1=O`, the survival is 91%.
`COC(=O)CN1C(=O)CSc2ccc(S(=O)(=O)Nc3cccc(C)c3)cc21`: the survival was 101%.
On to `CC1(NS(C)(=O)=O)CC=CC1`, for which the survival is 115%.
Turning to `CCc1ccc(-n2nc(C)c3c(C(=O)Nc4ccc(Cl)cc4)cc(C)nc32)cc1`, the survival was 66%.
`Cc1ccc(C(=O)c2cn(Cc3ccccc3)c3nc(C)ccc3c2=O)cc1`: the survival is 76%.
Turning to `CCOC(=O)c1noc2ncn(CC(=O)Nc3ccc(F)cc3Cl)c(=O)c12`, the survival was -5% (active).
On to `COc1ccc(-c2cn3c(c2C)-c2ccc(C)n2CC3)cc1`, for which the survival is 91%.
Then `O=C(Nc1ccc(Cl)c(C(F)(F)F)c1)C(Cc1ccccc1)NS(=O)(=O)c1ccc(Br)s1` (stereo unspecified), with 82%; and `Cc1nc2nc(SCC(=O)NC3CCC(C)CC3)nn2c(C)c1Cc1ccccc1Cl` (stereo unspecified), with 83%.
Take `Cc1ccc(CNC(=O)c2nc(-c3ccc(Cl)cc3)n3c2CCCCC3)cc1`: the survival was 89%.
Then `CC(=O)N(Cc1cccnc1)c1nc2c(F)cc(F)cc2s1`, with 89%.
As for `COc1ccc(Cn2ccn(Cc3cccc(OC)c3)c(=O)c2=O)cc1`, the figure is 46% (active); as for `Cc1cc(C)c(C#N)c(S(C)(=O)=O)n1`, 106%; as for `CCn1c(SCc2ccccc2Cl)nc(=O)c2c(C(=O)OC)cc(C3CC3)nc21`, 77%.
On to `CCOc1ccccc1NC(=O)c1c(NC(=O)c2ccccc2)sc2c1CCCC2`, for which the survival was 58%.
Take `CCc1ccc(C2=NN(CCC(=O)NCCc3ccc(Cl)cc3)C(=O)CC2)cc1`: the survival is 128%.
Regarding `COc1ccc(NC(=O)c2ccco2)cc1NC(=O)COc1ccc(C)c(C)c1`, the survival was 49%.
Then `CCCCNC(=O)C1CCN(S(=O)(=O)c2cc(Br)cc3c2N(C(=O)CC)CC3)CC1`, with 90%; and `CCOc1ccc(NC(=O)c2c(C)oc3nc(C)nc(N4CCOCC4)c23)cc1`, with 93%.
For the compound `COc1ccc(CN2CCN(S(=O)(=O)c3ccc(NC(C)=O)cc3)CC2)c(OC)c1OC`, the survival was 61%.
Turning to `CCCCNc1nc(Oc2ccc(OCCC)nn2)nc(N(C)C)n1`, the survival was 84%.
Then `N#Cc1ccccc1NC(=O)C(=O)NCC(c1ccc2c(c1)OCO2)N1CCOCC1` (stereo unspecified), with 71%; and `CSc1nnc2[nH]c(=O)cc(C)n12`, with 69%.
`Cc1ccc(-c2noc(CNC(C)C)n2)cc1`: the survival is 77%.
`Cc1ccc(C(=O)Nc2ccc(C(=O)O)cc2)cc1S(=O)(=O)Nc1ccccc1`: the survival was 74%.
`Cc1ccc2c(c1)cc1c(=O)n(Cc3cccc(Cl)c3)nc(C)n12`: the survival is 89%.
Consider `COc1ccc(Nc2nc3ccc(C)cc3nc2-n2nc(C)cc2C)cc1Cl`, for which the survival was 69%.
With `CCOC(=O)c1c(-c2ccccc2)csc1NC(=O)c1cc(-c2cccc(OC)c2)on1`, the survival was 43% (active).
As for `COc1cccc(CNC(=O)c2cc(S(=O)(=O)N3CCCCC3)c[nH]2)c1`, the figure is 64%.
In the case of `Cc1nc2c(C(=O)NCCc3ccc(Cl)cc3)cnn2c(C)c1Cc1c(F)cccc1Cl`, the survival is 75%.
For `Cc1ccc(-c2nc(Cn3c(=O)cc(-c4ccccc4)c4c(C)nn(C)c43)c(C)o2)cc1`, the survival is 108%.
In the case of `COC(=O)c1cc2sccc2n1CC(=O)Nc1cc(Cl)ccc1OC`, the survival is 99%.
As for `COCCn1c(C)cc(O)c(C(c2ccccc2)N2CCN(CCO)CC2)c1=O` (stereo unspecified), the figure is 32% (active).
As for `CCOC(=O)c1ccccc1NC(=O)CSc1ncc2c(n1)-c1ccccc1N(CC)S2(=O)=O`, the survival was 83%.
Consider `CC(=O)c1cc(-c2ccc(F)cc2)n(CCC(=O)NCc2ccccc2C)c1C`, for which the survival was 81%.
As for `O=C(CSc1nnnn1C1CCCC1)c1ccc2c(c1)OCCO2`, the survival is 70% (active).
For `CCOC(=O)c1ccc(NC(=O)C2=C(C)C(=O)OC23CCCCCC3)cc1`, the survival was 81%.
Turning to `CCc1cccc(NC(=O)CN2C(=O)COc3ccc(S(=O)(=O)Nc4ccccc4)cc32)c1`, the survival was 82%.
As for `Cc1ccc(C)c(N2CCN(C(=O)C3CCCN(S(=O)(=O)c4cccc5nonc45)C3)CC2)c1` (stereo unspecified), the figure is 76%.
On to `O=C(Nc1cccc(O)c1)c1cc2nc(-c3ccc(Br)cc3)cc(C(F)(F)F)n2n1`, for which the survival was 120%.
For `CC1=C(C(=O)Nc2ccc(C)cc2C)C(c2ccc([N+](=O)[O-])cc2)n2ncc(C(=O)Nc3ccc(F)cc3)c2N1` (stereo unspecified), the survival was 101%.
For `O=C(NCC(c1cccnc1)N1CCc2ccccc21)c1cccc(F)c1` (stereo unspecified), the survival was 44% (active).
Consider `CCOC(=O)c1c(NC(=O)COc2ccccc2Br)sc2c1CCCCC2`, for which the survival was 40% (active).
Then `COc1cccc(NC(=O)CC2Nc3cc(C)c(C)cc3NC2=O)c1` (stereo unspecified), with 89%; and `Cc1ccc(C2C=C(c3ccc(Cl)cc3)Nc3nc(NS(=O)(=O)c4ccccc4)nn32)cc1` (stereo unspecified), with 62%.
As for `O=C1c2[nH]nc(-c3ccccc3O)c2C(c2cccc(Br)c2)N1Cc1ccncc1` (stereo unspecified), the figure is 85%.
In the case of `Cc1cc(Nc2ccccc2C)c2cccc(C)c2n1`, the survival is 62%.
With `O=S(=O)(c1ccccc1)c1cccc(S(=O)(=O)N2CCCC2)c1`, the survival is 86%.
With `CCC(C(=O)NCc1ccccc1Cl)n1nc(C)c2sc3ccccc3c2c1=O` (stereo unspecified), the survival is 103%.
Regarding `O=C(Cn1ncc2c3ccccc3n(Cc3ccccc3)c2c1=O)NCc1ccccc1`, the survival was 93%.
Take `Cc1cc(C)c(NC(=O)CN2c3ccccc3S(=O)(=O)c3ccccc32)c(C)c1`: the survival was 106%.
Take `O=C(Cn1c2ncccc2c(=O)n1-c1ccccc1)Nc1cccc(C(F)(F)F)c1`: the survival was 67%.
Turning to `CCn1cc(C(=O)NCc2ccc(Cl)cc2)c(=O)c2cc(S(=O)(=O)N(C)C3CCCCC3)ccc21`, the survival is 70%.
As for `CCN(CC)CCOC(=O)c1ccc(Nc2c3c(nc4ccccc24)CCC3)cc1`, the figure is 94%; as for `CCc1nnc(NC(=O)c2sc3nc4ccc(OC)cc4cc3c2N)s1`, 77%.
In the case of `CCOC(=O)C(=O)NCC(c1cccnc1)N1CCN(c2ccccc2)CC1` (stereo unspecified), the survival is 65% (active).
Consider `COc1ccccc1Nc1c2c(nc3ccc(NC(=O)/C=C/c4cccc(OC)c4OC)cc13)CCCC2`, for which the survival was 74%.
For `O=C(CSc1nc2ccccc2n1CC(=O)Nc1ccc(F)cc1F)Nc1ccc(F)cc1`, the survival was 89%.
Then `O=C(Cn1ccn(-c2ccc(F)c(F)c2)c(=O)c1=O)Nc1ccccc1F`, with 65%.
As for `Cc1nc2nc(NCc3cccc(Cl)c3)[nH]n2c(=O)c1Cc1ccccc1`, the figure is 78%; as for `Cc1ccc(S(=O)(=O)N2CCN(S(=O)(=O)c3ccc(C)cc3)CC2)cc1`, 96%; as for `CCOc1ccccc1N(CC)C(=O)Cn1ncc2c([nH]c3ccccc32)c1=O`, 46% (active).
Turning to `CCc1nnc(NC(=O)c2nc(SC)ncc2Cl)s1`, the survival is 109%.
`Cc1cc(NC(=O)c2cc(-c3cccc(Cl)c3)on2)nn1Cc1ccc(Cl)cc1`: the survival was 43% (active).
Turning to `Cc1cc(C)nc(Sc2ccccc2)n1`, the survival is 76%.
As to `O=C(Nc1cc2c(cc1C(=O)c1cccc(Br)c1)OCCO2)c1ccccc1F`, the survival is 28% (active).
`CN(C)c1ccc(/C=N/NC(=O)c2ccccc2)cc1`: the survival is 95%.
On to `COc1ccc(OC)c(NC(=O)C(C)n2c(=O)cc(C)c3c(C)nn(-c4ccccc4)c32)c1` (stereo unspecified), for which the survival was 94%.
As for `COc1ccc(Cc2nc3ccc(C(=O)NCCc4ccc(Cl)cc4)cc3o2)cc1`, the figure is 75%; as for `CCOc1ccc(C2=C(C(=O)CC)Sc3nncn3N2C(=O)CC)cc1`, 17% (active); as for `COC(=O)c1sc2cccc(F)c2c1S(=O)(=O)N1CCN(c2ccc(F)cc2)CC1`, 81%.
For `CCCN(C(=O)COc1cc(=O)n(CC)c2ccccc12)c1ccc(C(C)C)cc1`, the survival is -22% (active).
With `Cc1ccc(OCCCCn2cnc3ccccc32)cc1`, the survival is 11% (active).
On to `COc1ccccc1NC(=O)CSC1=Nc2ccccc2C2=NC(CC(=O)NCCc3ccccc3)C(=O)N12` (stereo unspecified), for which the survival is 85%.
As for `O=C(CSc1nnc(Cc2ccccc2)n1Cc1ccco1)NC1CCCC1`, the survival was 44% (active).
Regarding `COc1ccc(NC(=O)C2CCC(CNS(=O)(=O)c3ccc4c(c3)C(C)(C)C(=O)N4C)CC2)cc1` (stereo unspecified), the survival was 54%.
As for `CCC(=O)C1=C(c2ccc(F)cc2)N(C(=O)CC)n2c(nnc2-c2ccc(OC)cc2)S1`, the figure is 66%; as for `CCN(CC)S(=O)(=O)c1nnc(NC(=O)COc2ccccc2F)s1`, 103%; as for `CN(Cc1ccc(F)cc1)S(=O)(=O)c1nnc(NC(=O)c2ccc(F)cc2)s1`, 81%.
Turning to `CC(C)COc1ccc(C(=O)NCC2OCCc3ccccc32)cc1` (stereo unspecified), the survival was 51%.
As for `CCOc1ccccc1NC(=O)c1nnn(CC(=O)Nc2ccc(OC)c(OC)c2)c1N`, the figure is 91%; as for `COc1ccc(C)cc1Nc1c2c(nc3ccccc13)CCC2`, 85%.
Then `Cc1cccc(NC(=O)C2CCCN(S(=O)(=O)c3cccc4nonc34)C2)c1C` (stereo unspecified), with 119%; and `O=C(Nc1c2c(nn1-c1ccc(Cl)cc1)CS(=O)(=O)C2)c1ccc(Br)cc1`, with 52% (active); and `O=C(Nc1ccccc1)NC1(C(=O)NCc2ccc3c(c2)OCO3)CCCCC1`, with 6% (active).
As for `COc1cc(NC(=O)CN2C(=O)C(c3ccc(C)cc3)=NC23CCCCCC3)cc(OC)c1`, the figure is 83%; as for `CCCCNC(=O)CCn1c(=O)c2cccn2c2cccnc21`, 103%; as for `COc1ccc(NC(=O)C2=C(C)Nc3ncnn3C2c2ccc[nH]2)cc1` (stereo unspecified), 94%.
For `CCOc1ccc(N(CC)C(=O)c2cc3c(s2)-c2ccc(Cl)cc2SC3)cc1`, the survival was 81%.
For the compound `Cc1ccc(N2CC(c3nnc(NC(=O)c4ccco4)s3)CC2=O)cc1Cl` (stereo unspecified), the survival is 77%.
